# ChEMBL document CHEMBL5598561, “ASAP - In vitro binding kinetics” (2024)
# Target: Nonstructural protein 3 (Zika virus) (UniProt A0A024AXB9)
# Details: PRVABC59, Concentration 10.0 uM
# Chain of Nonstructural protein 3 (Zika virus) (A0A024AXB9 as listed by the source): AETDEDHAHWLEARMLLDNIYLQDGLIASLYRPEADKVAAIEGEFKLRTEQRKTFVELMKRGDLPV
structure (smiles),measurement,setting,value
O=C(NC[C@H]1CCCO1)[C@H](Nc1ccc2c(c1)CNC2)c1cc(Cl)cc2[nH]ncc12,pKD,"Immobilization level 10000.0 pg/mm2, Rmax 25.0 pg/mm2, ka 729483.46 M-1s-1, kd 0.307 1/s",6.38
same,pKD,"Immobilization level 12000.0 pg/mm2, Rmax 48.0 pg/mm2, ka 423834.605 M-1s-1, kd 0.21 1/s",6.31
same,pKD,"Immobilization level 13000.0 pg/mm2, Rmax 36.0 pg/mm2, ka 640560.866 M-1s-1, kd 0.251 1/s",6.41
CCOCCCN1Cc2ccc(NC(=O)c3cc(Cl)cc4[nH]ncc34)cc2C1,pKD,"Immobilization level 3900.0 pg/mm2, Rmax 34.0 pg/mm2, ka 194403.459 M-1s-1, kd 4.353 1/s",4.65
same,pKD,"Immobilization level 4900.0 pg/mm2, Rmax 26.0 pg/mm2, ka 190862.396 M-1s-1, kd 2.393 1/s",4.9
same,pKD,"Immobilization level 5500.0 pg/mm2, Rmax 37.0 pg/mm2, ka 197216.313 M-1s-1, kd 2.701 1/s",4.86
O=C(Nc1ccc2c(c1)CNCC2)c1cc(Cl)cc2[nH]ncc12,pKD,"Immobilization level 10000.0 pg/mm2, Rmax 29.0 pg/mm2, ka 396120.04 M-1s-1, kd 1.246 1/s",5.5
same,pKD,"Immobilization level 12000.0 pg/mm2, Rmax 39.0 pg/mm2, ka 584891.909 M-1s-1, kd 0.796 1/s",5.87
same,pKD,"Immobilization level 13000.0 pg/mm2, Rmax 25.0 pg/mm2, ka 840035.203 M-1s-1, kd 1.038 1/s",5.91
O=C(NC[C@H]1CCCO1)[C@H](Nc1ccc2c(c1)CNC2)c1cc(Cl)cc(C2CC2)c1,pKD,"Immobilization level 10000.0 pg/mm2, Rmax 42.0 pg/mm2, ka 577169.922 M-1s-1, kd 0.179 1/s",6.51
same,pKD,"Immobilization level 12000.0 pg/mm2, Rmax 59.0 pg/mm2, ka 295597.466 M-1s-1, kd 0.112 1/s",6.42
same,pKD,"Immobilization level 13000.0 pg/mm2, Rmax 62.0 pg/mm2, ka 409256.138 M-1s-1, kd 0.153 1/s",6.43
Cn1cc(CCc2nc3c(C(=O)Nc4ccc5c(c4)CNC5)cc(Cl)cc3[nH]2)cn1,pKD,"Immobilization level 10000.0 pg/mm2, Rmax 29.0 pg/mm2, ka 162831.43 M-1s-1, kd 0.539 1/s",5.48
same,pKD,"Immobilization level 12000.0 pg/mm2, Rmax 67.0 pg/mm2, ka 60654.253 M-1s-1, kd 0.241 1/s",5.4
same,pKD,"Immobilization level 13000.0 pg/mm2, Rmax 46.0 pg/mm2, ka 118753.092 M-1s-1, kd 0.416 1/s",5.46
O=C(Nc1ccc2c(c1)OCCNC2)c1cc(Cl)cc2[nH]ncc12,pKD,"Immobilization level 10000.0 pg/mm2, Rmax 33.0 pg/mm2, ka 475344.334 M-1s-1, kd 1.334 1/s",5.55
same,pKD,"Immobilization level 12000.0 pg/mm2, Rmax 41.0 pg/mm2, ka 216924.489 M-1s-1, kd 0.865 1/s",5.4
same,pKD,"Immobilization level 13000.0 pg/mm2, Rmax 42.0 pg/mm2, ka 331181.332 M-1s-1, kd 1.11 1/s",5.47
Cc1ccc(NC(=O)c2cc(Cl)cc3[nH]ncc23)cc1CN,pKD,"Immobilization level 3900.0 pg/mm2, Rmax 48.0 pg/mm2, ka 216599.094 M-1s-1, kd 1.609 1/s",5.13
same,pKD,"Immobilization level 4900.0 pg/mm2, Rmax 54.0 pg/mm2, ka 242573.531 M-1s-1, kd 1.329 1/s",5.26
same,pKD,"Immobilization level 5500.0 pg/mm2, Rmax 70.0 pg/mm2, ka 222473.098 M-1s-1, kd 1.517 1/s",5.17
same,pKD,"Immobilization level 10000.0 pg/mm2, Rmax 57.0 pg/mm2, ka 286418.042 M-1s-1, kd 1.725 1/s",5.22
same,pKD,"Immobilization level 12000.0 pg/mm2, Rmax 54.0 pg/mm2, ka 243003.449 M-1s-1, kd 1.258 1/s",5.29
same,pKD,"Immobilization level 13000.0 pg/mm2, Rmax 74.0 pg/mm2, ka 258887.039 M-1s-1, kd 1.289 1/s",5.3
Cn1cc(CNC(=O)[C@H](Nc2ccc3c(c2)CNC3)c2cc(Cl)cc(C3CC3)c2)cn1,pKD,"Immobilization level 10000.0 pg/mm2, Rmax 44.0 pg/mm2, ka 376767.851 M-1s-1, kd 0.158 1/s",6.38
same,pKD,"Immobilization level 12000.0 pg/mm2, Rmax 64.0 pg/mm2, ka 164221.498 M-1s-1, kd 0.09 1/s",6.26
same,pKD,"Immobilization level 13000.0 pg/mm2, Rmax 64.0 pg/mm2, ka 253337.321 M-1s-1, kd 0.133 1/s",6.28
